Results taken from PubChem BioAssay (NCI).
The panel holds about 83,000 compounds, 20% with a hit somewhere; the sample as a whole holds those more often.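 In brief: 96-well plates, 48 h treatment, single concentration, percent growth endpoint.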 Active and inactive are the calls of the source. How the source made its calls: active means growth percent below 10; inactive means the rest.

Assays:
Assay in all cases: NCI-60 one-dose screen, 48 h (100 = growth as untreated, 0 = no growth, -100 = all killed)
Details in all cases: 10 µM unless noted
[1] = system: SR leukemia
[2] = system: RPMI-8226 leukemia
[3] = system: OVCAR-8 ovarian
[4] = system: OVCAR-5 ovarian
[5] = system: OVCAR-4 ovarian
[6] = system: SK-OV-3 ovarian
[7] = system: IGROV1 ovarian
[8] = system: OVCAR-3 ovarian
[9] = system: HS 578T breast
[10] = system: NCI/ADR-RES ovarian

Measured: growth

CCOC(=O)c1sc2nc(-c3cccc(O)c3)nc(N3CCOCC3)c2c1C
inactive: [1] 65% | [2] 55.4% | [3] 61.8% | [4] 88.3% | [5] 51.3% | [6] 51.1% | [7] 16.9% | [8] 60.5% | [9] 15.5% | [10] 59.6%

C#CCOc1ccc2ncnc(Nc3cccc(CNC(=O)C=C)c3)c2c1
inactive: [1] 103% [8.25 µM] | [2] 101% [8.25 µM] | [3] 95.8% [8.25 µM] | [4] 100% [8.25 µM] | [5] 92.5% [8.25 µM] | [6] 107% [8.25 µM] | [7] 88.8% [8.25 µM] | [8] 104% [8.25 µM] | [9] 91.9% [8.25 µM] | [10] 107% [8.25 µM]

COc1ccc(CN2c3ccccc3Sc3ccccc32)cc1O
inactive: [1] 16.1% | [2] 24.4% | [3] 22.1% | [4] 86% | [5] 45.7% | [6] 29.1% | [7] 30.2% | [9] 33% | [10] 18.5%
active: [8] 7.47%

O=C1C=CC(=O)N1c1ccc2c(c1)Cc1cc(F)ccc1-2
inactive: [1] 70.6% | [2] 28.2% | [3] 99.4% | [4] 93.5% | [5] 83.3% | [6] 103% | [7] 94% | [8] 115% | [9] 97.8% | [10] 105%

CCOC(=O)c1c(C)oc2ncnc(N3CCN(C(=S)Nc4ccccc4)CC3)c12
inactive: [1] 94.5% | [2] 83.3% | [3] 94% | [4] 90% | [5] 85.1% | [6] 96.9% | [7] 95.4% | [8] 103% | [9] 87% | [10] 90.3%

C#CC(F)(F)[C@]1(O)CC[C@H]2[C@@H]3CCC4=CC(=O)CCC4=C3[C@@H](c3ccc(C4CC4)cc3)C[C@@]21C
active: [1] -38.7% | [2] -42.5% | [4] 9.97% | [6] -79.4% | [7] -48.5% | [8] -73.4%
inactive: [3] 24.8% | [5] 10.9% | [9] 33.4% | [10] 11%

N#CN1CCC[C@H]1C(=O)N1CCc2c(-c3[nH]nc4ncccc34)cccc21
inactive: [2] 18.1% | [4] 56.3% | [5] 18.5% | [7] 17.1%
active: [1] 6.84% | [3] 1.11% | [6] -1.17% | [8] -32% | [9] -2.6% | [10] 8.38%

CN1CCN(c2nc(NCCCNc3ccnc4cc(Cl)ccc34)c3ccccc3n2)CC1
active: [1] -25.3% | [2] 8.13%
inactive: [3] 38.8% | [4] 84.8% | [5] 59.8% | [6] 66.6% | [7] 70.7% | [8] 75.8% | [9] 79.5% | [10] 96.3%

Cc1cc(N2CCN(C)CC2)nc(NC2CCCC(Nc3ccnc4cc(Cl)ccc34)C2)n1 (stereo not given)
inactive: [5] 20.3% | [6] 18.6% | [7] 10.5% | [10] 18.7%
active: [1] -31% | [2] -47.8% | [3] 5.87% | [4] 9.67% | [8] -18.7% | [9] -18.7%

CC[C@]1(O)C[C@@H]2CN(CCc3c([nH]c4ccccc34)[C@@](C(=O)OC)(c3cc4c(cc3OC)N(C)[C@H]3[C@@](O)(C(N)=O)[C@H](O)[C@]5(CC)[C@@H]6C[C@@H]6CN6CC[C@]43[C@@H]65)C2)C1
inactive: [1] 12.1% | [2] 13.8% | [3] 15.9% | [4] 52.2% | [5] 52% | [6] 14.8% | [7] 36.5% | [9] 30.2%
active: [8] 6.81% | [10] 9.52%

Cc1ccc(C2=NN3C(C2)c2cc(Br)ccc2OC32CCN(Cc3ccccc3)CC2)o1 (stereo not given)
inactive: [1] 90.2% | [2] 80.8% | [3] 98.8% | [4] 109% | [5] 94.3% | [6] 93.7% | [7] 82.1% | [8] 96.6% | [9] 92% | [10] 94%

COc1cc(-c2ccc3c(c2)NC(=O)/C3=C\c2ccc[nH]2)ccc1O
inactive: [3] 18.5% | [4] 48.2% | [5] 52.4% | [6] 30.7% | [7] 26.3% | [9] 53.9% | [10] 12.7%
active: [1] 8.9% | [2] 6.57% | [8] 9.59%

Cn1c(NCCc2ccc(O)c(O)c2)nc2c1c(=O)n(Cc1ccc(Br)cc1)c(=O)n2C
inactive: [1] 61.6% | [2] 25.6% | [3] 71.9% | [4] 99.4% | [5] 53.2% | [6] 75.5% | [7] 37.7% | [8] 69.4% | [9] 95.3% | [10] 82.5%

COc1ccc(S(=O)(=O)N2CCCCC2)cc1NC(=O)c1[nH]c(C)c2c1CCCCC2=O
inactive: [1] 34.3% | [2] 10.1% | [3] 32.8% | [4] 48.4% | [5] 42% | [6] 19.7% | [7] 15.3% | [8] 23.5% | [9] 15.4% | [10] 28.3%

Cc1cc(N2CCCC2)nc(NC2CCCC(Nc3ccnc4cc(Cl)ccc34)C2)n1 (stereo not given)
inactive: [5] 17.1%
active: [1] -56.6% | [2] -55.6% | [3] -69.8% | [4] -14.8% | [6] -29% | [7] -27.5% | [8] -53.2% | [9] -41.6% | [10] -10.1%
